PubChem BioAssay (NCATS)
Inconclusive results are not listed. Calls of active or inactive are those of the source. Calls follow the shape of the dose curve; as a rule, active = well fitted inhibition curve with a large enough effect; inconclusive = small, poorly fitted or top-dose-only effect; inactive = flat fitted curve, though single readings scatter.

How the values were obtained:
Experiment in all cases: qHTS profiling for inhibitors of Plasmodium falciparum proliferation (AID 504749); also: nearly all actives have a fitted effect of over 60% in size
Conditions in all cases: P. falciparum in erythrocytes, SYBR Green DNA, 72 h; series mostly up to 28.7 µM
CP256 = system: CP256
Procedure, shortened: (§1)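 In a 72 h erythrocytic culture (37 C, humidified, 5% CO2) at 2.5% hematocrit and 0.3% starting parasitemia, compounds were tested; SYBR Green I in detergent lysis buffer stained parasite DNA overnight.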

CP260 = system: CP260
Procedure, shortened: as §1

CP262 = system: CP262
Procedure, shortened: as §1

CP265 = system: CP265
Procedure, shortened: as §1

CP266 = system: CP266
Procedure, shortened: as §1

CP268 = system: CP268
Procedure, shortened: as §1

CP269 = system: CP269
Procedure, shortened: as §1

CP291 = system: CP291
Procedure, shortened: as §1

CP297 = system: CP297
Procedure, shortened: as §1

CP305 = system: CP305
Procedure, shortened: as §1

CP315 = system: CP315
Procedure, shortened: as §1

CP325 = system: CP325
Procedure, shortened: as §1

CP329 = system: CP329
Procedure, shortened: as §1

CP335 = system: CP335
Procedure, shortened: as §1

CP238 = system: CP238
Procedure, shortened: as §1

CP247 = system: CP247
Procedure, shortened: as §1

CP250 = system: CP250
Procedure, shortened: as §1

CP252 = system: CP252
Procedure, shortened: as §1

CP286 = system: CP286
Procedure, shortened: as §1

DFO2036 = system: DFO2036
Procedure, shortened: as §1

Measured: Potency
Potency is read from the fitted curve at half-maximal effect.

O=C(NC(=O)c1c(F)cccc1F)Nc1cc(Cl)c(OC(F)(F)C(F)C(F)(F)F)cc1Cl (centres undefined)
active: CP256 8.91 µM | CP260 10 µM | CP265 7.94 µM
not listed: CP335 | CP238 | CP247 | CP250 | CP252 | CP286 | DFO2036
inactive: all other assays above

CCN(CC)CCOC(=O)C(C)(c1ccccc1)c1ccccc1
inactive: CP315
active: CP335 4.78 µM

C[C@]12C=CC(=O)C=C1CC[C@@H]1[C@@H]2CC[C@@]2(C)[C@H]1CC[C@]2(C)O
active: CP297 19 µM
not listed: CP266 | CP268 | CP269 | CP291 | CP305 | CP315 | CP325 | CP329
inactive: all other assays above

COC(=O)C1=CCCN(C)C1
not listed: CP260
inactive: all other assays above

CC[C@]1(O)CC[C@H]2[C@@H]3CCC4=CCCC[C@@H]4[C@H]3CC[C@@]21C
not listed: CP256 | CP265 | CP305 | CP250 | DFO2036
inactive: all other assays above

COc1ccc(C(=O)N2CCCC2=O)cc1
not listed: CP291 | CP297
inactive: all other assays above
